About 83,000 compounds went through this panel and 20% of them were active in at least one assay; those are over-represented in the sample as a whole.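 Treatment: one concentration, 48 hours, 96-well format. Scoring: percent growth, with anything below 10 considered active.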 Active and inactive are the calls of the source.

The first test relates to HCT-116 colon. Briefly: NCI-60 one-dose screen, 48 h (100 = growth as untreated, 0 = no growth, -100 = all killed). Particulars: 10 µM unless noted.
Regarding `COc1ccc(C(=O)Nc2cccc(C3CCc4c(cc(OC)c(OC)c4OC)O3)c2)cc1` (stereo not given), the growth is 23.1% (inactive). `N=C(N)c1ccc(OCCCCCCCCCCOc2ccc(C(=N)N)cc2)cc1`: the growth is -99.7% (active). Turning to `COc1cc2nc(-c3ccc(Cl)cc3)cc(OCCCN3CCOCC3)c2cc1OC`, the growth is 21.1% (inactive). The same measure, in the same setting: next, `Brc1ccc2[nH]cc(-c3cncn3CCc3ccccc3)c2c1`: 43% (inactive).

In the next test the test system is HCC-2998 colon. Described as above. Particulars: 10 µM unless noted.
In the case of `N/C(=N\C(N)=N\c1nc2ccccc2s1)c1cccc(Cl)c1`, the growth is 104% (inactive).

On to `CCOC(=O)[C@@H](C)C[C@H](Cc1ccccc1)NC(=O)c1csc([C@@H](C[C@H](C(C)C)N(C)C(=O)[C@@H](NC(=O)[C@H]2C[C@H](O[Si](C)(C)C(C)(C)C)CCN2C)C(C)C)OC(C)=O)n1`, for which the growth is -1.53% [9.25 µM] (active). For the compound `COC(=O)/C=C1\S/C(=N\NC(=O)c2cc3ccc2/C=C\c2ccc(cc2)/C=C\3)N(c2ccccc2)C1=O`, the growth was 3.64% (active).

In the case of `NNC(=O)c1ccc(-n2nc(-c3ccccc3)c3ccccc32)cc1`, the growth was 54.8% (inactive). `NC(=NCCCOc1ccc(F)cc1)Nc1ccc(I)cc1`: the growth was 29.2% (inactive). With `N#CC1C(C#N)C(C(=O)c2ccc(Br)cc2)N2c3ccccc3C=CC12` (stereo not given), the growth is 50.7% (inactive).

As for `CCN1C(=O)/C(=C/C(=O)OC)S/C1=N\NC(=O)c1cc2ccc1/C=C\c1ccc(cc1)/C=C\2`, the growth was 105% (inactive). In the case of `COc1ccccc1/C=C1\Oc2cc(OCCN3CCCC3)ccc2C1=O`, the growth is 75.8% (inactive). `Cc1cc2nc3c4ccc(Br)cc4n(CCN(C)C)c3nc2cc1C`: the growth was 17% (inactive).

For `C/C(=N\Nc1cc(C)nc2ccc(Br)cc12)c1ccc([N+](=O)[O-])cc1`, the growth is 55.8% (inactive). As to `COc1cc(C2C3CC4CCCC[C@H]4N3[C@@]3(C(=O)Nc4cc(Cl)ccc43)C2C(=O)c2nc3ccccc3[nH]2)cc(OC)c1OC` (stereo not given in full), the growth was 69.9% (inactive). Same read-out and setting: the figure for `O=C1OC(Cc2ccccc2)C1c1ccccc1` (stereo not given) is 99.5% (inactive); for `CC(Oc1ccc(C(=O)O)cc1C(F)(F)F)c1ccc(Oc2ccccc2)cn1` (stereo not given) it is 108% (inactive); for `CC(Sc1nc2ccccc2c(=O)n1CCc1ccc(S(N)(=O)=O)cc1)C(=O)Nc1ccc(Cl)cc1` (stereo not given) it is 103% (inactive). Consider `CC1=CCC(OC(=O)C(C)(O)CCC(O)(C(=O)OC2(C)C=CC(O)(C(C)C)CC2)C(C)C)(C(C)C)CC1` (stereo not given), for which the growth is 112% (inactive).

Turning to `ClC1=C(Br)C(Br)(Br)C(=C(Br)Br)C1(Br)Br`, the growth was 115% (inactive).

Regarding `C=C1C(=O)O[C@H]2[C@H]1CC/C(CNC(=O)C(C)c1ccc(CC(C)C)cc1)=C\CC[C@@]1(C)O[C@@H]21` (stereo not given in full), the growth was -5.64% (active).

Turning to `CCCCCN1C=C/C(=C\C(=O)N2CCCc3ccccc32)c2ccccc21`, the growth is 102% (inactive). As for `N#Cc1cc(-c2nc3ccccc3s2)c(=O)n(NS(=O)(=O)c2ccccc2)c1N`, the growth was 116% (inactive). Turning to `CCCOc1ccc(/C=N/Nc2cc(C)nc3ccc(Cl)cc23)cc1`, the growth was -39.9% (active). Regarding `Cc1cccc(NC(=O)Nc2ccc(-n3cnc4cc(-c5ccc(O)cc5)ccc43)cc2)c1`, the growth is 63.6% (inactive). For the compound `O=c1c2c(c(=O)n1O)c1c3ccc[nH]c3nc1c1nc3[nH]cccc3c12`, the growth was 84.9% (inactive). For `O=C(CNCCN1CCOCC1)N1c2cccc3cccc(c23)N(C(=O)CNCCN2CCOCC2)C1c1cn(-c2ccccc2)nc1-c1cccc([N+](=O)[O-])c1`, the growth is 35.4% (inactive).

`O=Cc1cc2ccccc2nc1Oc1ccc(C(F)(F)F)cc1`: the growth is 108% (inactive). Still for that read-out and setting: next, `COc1ccc(C(=O)/C=C/c2cc3ccccc3n3nnnc23)cc1`: 111% (inactive); `CN1CCN(C(=O)[C@]23CCC(C)(C)C[C@H]2C2=CC[C@@H]4[C@@]5(C)C/C(=C/c6cccnc6)C(=O)C(C)(C)[C@@H]5CC[C@@]4(C)[C@]2(C)CC3)CC1`: 66.6% (inactive). `CCN(CC)c1ccc(/C=N/NC(=O)CSc2nc3ccccc3c(=O)n2CCc2ccc(S(N)(=O)=O)cc2)c(O)c1`: the growth was 35.8% (inactive). With `CCCCCCNC(=O)Nc1ccc2cc3ccc(NC(=O)NCCCCCC)cc3nc2c1`, the growth was -24.5% (active). As to `CCNC(=O)Oc1ccc(/C(=C(\C)c2ccccc2)c2ccc(OCCN(CC)CC)cc2)cc1`, the growth is 91.5% (inactive). As to `CC/C(=C\c1ccc(OC)cc1)C(=O)c1ccc(OC)cc1`, the growth is 93.5% (inactive). With `CCc1ccc(CNc2ccc(N3CCOCC3)c(C(=O)O)c2)cc1`, the growth was 104% (inactive).

Source of the values: PubChem BioAssay (NCI).
